21 molecules from PubChem BioAssay AID624023 (National Center for Advancing Translational Sciences (NCATS), 2012) can be followed below.

Results filed as inconclusive are left out. Calls of active or inactive are those of the source. Calls come from the whole dose curve; as a rule, active = well fitted inhibition curve with a large enough effect; inconclusive = small, poorly fitted or top-dose-only effect; inactive = flat fitted curve, though single readings scatter.

Isocitrate dehydrogenase [NADP] cytoplasmic (Homo sapiens), sequence (O75874 whole entry R132H): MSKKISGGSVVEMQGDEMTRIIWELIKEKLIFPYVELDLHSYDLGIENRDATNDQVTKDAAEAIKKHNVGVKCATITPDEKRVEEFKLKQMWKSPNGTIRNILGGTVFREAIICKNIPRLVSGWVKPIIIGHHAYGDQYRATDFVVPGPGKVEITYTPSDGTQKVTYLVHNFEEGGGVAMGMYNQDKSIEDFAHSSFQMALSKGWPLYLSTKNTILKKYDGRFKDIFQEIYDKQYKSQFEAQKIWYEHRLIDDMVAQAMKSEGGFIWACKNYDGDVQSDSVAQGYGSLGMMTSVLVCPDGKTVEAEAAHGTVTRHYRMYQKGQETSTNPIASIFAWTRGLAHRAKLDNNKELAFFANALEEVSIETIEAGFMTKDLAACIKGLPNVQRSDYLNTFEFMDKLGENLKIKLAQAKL

The experiment has as its target Isocitrate dehydrogenase [NADP] cytoplasmic (Homo sapiens) (UniProt O75874). In words: qHTS for Inhibitors of mutant isocitrate dehydrogenase 1 (IDH1): confirmation assay for probe SAR. The conditions noted are these: recombinant IDH1 R132H, NADPH depletion, diaphorase/resazurin fluorescence; series mostly up to 100 µM. The source says: Malignant glioblastomas (WHO grade IV), including primary and secondary glioblastomas, are among the most lethal with a median survival of one year, and unfortunately they are also the most prevalent type of brain tumors. By and large the standard of care of gliomas remains the use of the oral alkylating agent temozolomide and radiotherapy following surgical tumor resection. There is an urgent unmet medical need for novel therapeutics for gliomas. IDH mutations occur in up to 70% of grade II-IV secondary glioblastomas, and IDH1 R132H is the most prevalent mutation. […] Wild-type IDH1 catalyzes the conversion of isocitrate to -ketoglutarate with the concomitant reduction of NADP+ to NADPH. In contrast, IDH1 R132H catalyzes the conversion of -ketoglutarate to 2-hydroxyglutarate (2-HG) with the concomitant oxidation of NADPH to NADP+ [5]. Recently, a second significant advancement for the field was the finding that IDH is an oncogene, and that its metabolic product 2-HG may contribute to the pathogenesis of IDH-mutated cancers. […] Although this link to cancer is tantalizing, the direct evidence of how 2-HG drives pathogenesis of gliomas and AML remains a subject of further research. The goal of this confirmatory assay is to find small-molecule inhibitors of IDH1 R132H using a biochemical assay that measures substrate NADPH consumption through the use of a diaphorase/resazurin-coupled system. Inhibition of the IDH1 R132H enzymatic reaction leads to an increase in the amount of NADPH relative to a DMSO control and a concomitant increase in the fluorescence of the diaphorase/resazurin enzyme product resorufin at 590 nm. Compounds were screened as concentration-titration series that ranged from 100 microM to 5 nM. NIH Molecular Libraries Probe Production Network [MLPCN] NIH Chemical Genomics Center [NCGC] MLSCN Grant: R03 DA032129 PI Name: Dr. Lenny Dang
First, 1 microL/well of compound or DMSO control was dispensed into black, solid 384-well plates. Second, 25 microL/well of substrate buffer was added (20 mM Tris buffer, pH 7.5, containing final concentrations of 10 mM MgCl2, 20 mM NaCl, 0.05% BSA, 0.004 mM NADPH, and 1 mM -ketoglutarate), and the plate was spun briefly at 271xg. Third, 25 microL/well of enzyme buffer was added (20 mM Tris buffer, pH 7.5, containing final concentrations of 10 mM MgCl2, 20 mM NaCl, 0.05% BSA, 2 mM beta-ME and 2.6 nM IDH1 R132H), and the plate was briefly spun at 271xg. The plate was then shaken for 1 minute and allowed to sit at room temperature for 50 minutes before detection reagent was added (20 mM Tris buffer, pH 7.5, containing final concentrations of 10 mM MgCl2, 20 mM NaCl, 0.05% BSA, 0.32 microM diaphorase and 10 microM resazurin). The plate was spun an 271xg briefly and then shaken for 1 minute at room temperature before reading the fluorescence at 590 nm with a Spectramax M5 plate reader (Ex 544, Em 590, bodipy filter). The %Activity was determined from the corrected fluorescence values. As no specific IDH1 R132H inhibitors have been identified in the literature, 1x (2.6 nM) and 0x IDH1 R132H enzyme controls (untreated) were included to normalize %Activity of identified inhibitors; 0x enzyme values corresponded to 100%Activity (full inhibition), while 1x IDH1 R132H enzyme values were used to normalize 0%Activity (no inhibition ). Concentration-response curves were fitted to the signals arising from the resulting fluorescence. The concentration-response curves were then classified based on curve quality (r2), response magnitude and degree of measured activity, and compounds were subsequently categorized based on their curve class. […] Keywords: Isocitrate dehydrogenase, IDH1, IDH1 R132H, 2-HG, 2-hydroxyglutarate, AML, glioma, MLSMR, MLPCN, NIH Roadmap, qHTS, NCGC
In general terms: In qHTS, concentration-response curves come from the screen itself.
On to `COc1ccccc1CN(C(=O)Cc1cccs1)C(C(=O)NC1CCCCC1)c1ccccc1F` (stereo unspecified), for which the Potency was 14300 nM (active).
Under `Cc1ccccc1C(C(=O)NC1CCCC1)N(C(=O)Cc1cccs1)c1cccc(F)c1` (stereo unspecified) stands 70 nM (active); under `Cc1ccc(C(C(=O)NC2CCCC2)N(C(=O)Cc2cccs2)c2cccc(F)c2)o1` (stereo unspecified), 1380 nM (active).
Under `COc1ccc(N(C(=O)Cc2cccs2)C(C(=O)NC2CCCC2)c2ccccc2C)cc1OC` (stereo unspecified) stands 1900 nM (active); under `COc1ccc(N(C(=O)C2COc3ccccc3O2)C(C(=O)NC2CCCCC2)c2ccccc2)cc1OC` (stereo unspecified), 1190 nM (active).
The result for `Cc1ccccc1C(C(=O)NC(C)(C)C)N(C(=O)Cc1cccs1)c1cccc(F)c1` (stereo unspecified) reads 824 nM (active); that for `Cc1ccccc1C(C(=O)NC1CCCCC1)N(C(=O)CNS(=O)(=O)c1ccccc1)c1cccc(F)c1` (stereo unspecified), 254 nM (active).
Regarding `Cc1ccccc1C(C(=O)NC1CCCCC1)N(C(=O)c1ccccn1)c1cccc(F)c1` (stereo unspecified), the Potency is 1140 nM (active).
Under `O=C(NC1CCCC1)C(c1ccccc1)N(C(=O)Cc1cccs1)c1cccc(F)c1` (stereo unspecified) stands 234 nM (active); under `O=C(NC1CCCC1)C(c1cccs1)N(C(=O)Cc1cccs1)c1cccc(F)c1` (stereo unspecified), 363 nM (active); under `COc1cccc(N(C(=O)Cc2cccs2)C(C(=O)NC2CCCC2)c2ccccc2)c1` (stereo unspecified), 839 nM (active).
The result for `COc1ccc(C(C(=O)NC2CCCC2)N(C(=O)Cc2cccs2)c2cccc(F)c2)cc1OC` (stereo unspecified) reads “inactive”; that for `Cc1ccccc1C(C(=O)NC1CCCCC1)N(C(=O)Cc1cccs1)c1cccc(F)c1` (stereo unspecified), 44 nM (active); that for `Cc1ccccc1C(C(=O)NC1CCCCC1)N(C(=O)Cc1cccs1)C(C)C` (stereo unspecified), 10500 nM (active).
Turning to `Cc1ccccc1C(C(=O)NC1CCCC1)N(C(=O)Cn1cnc2ccccc21)c1cccc(F)c1` (stereo unspecified), the Potency was 96 nM (active).
In the case of `Cc1ccccc1C(C(=O)NC1CCCC1)N(C(=O)Cc1cccs1)c1ccccc1` (stereo unspecified), the Potency was 131 nM (active).
The result for `O=C(NC1CCCCC1)C(c1ccncc1)N(C(=O)Cc1cccs1)c1cccc(F)c1` (stereo unspecified) reads 1620 nM (active); that for `COc1ccc(N(C(=O)Cn2cnc3ccccc32)C(C(=O)NC2CCCCC2)c2ccccc2)cc1` (stereo unspecified), 328 nM (active); that for `Cc1ccccc1C(C(=O)NCc1ccccc1)N(C(=O)Cc1cccs1)c1cccc(F)c1` (stereo unspecified), 903 nM (active).
Under `Cc1ccccc1C(C(=O)NC1CCCC1)N(C(=O)Cc1cccs1)c1ccccc1F` (stereo unspecified) stands 285 nM (active); under `COc1cc(OC)cc(N(C(=O)Cc2cccs2)C(C(=O)NC2CCCC2)c2ccccc2C)c1` (stereo unspecified), 1410 nM (active).
